Only a sample is shown.
aSyn UTR act: Activators working through SNCA 5'UTR binding (MLPCN); alpha-synuclein 5'UTR reporter, activators screen; hit rate 7.1% among 300,000; activity score, % (tested at 7.5 µM), hits read low; in the data active = activity score below about -60%
An asterisk follows results filed as active.

SMILES	aSyn UTR act
CN(C)c1ccc(NC(=O)CN2CCc3ccccc3C2)cc1	-79*
Cc1ccc(NC(=O)NCCCc2ccccc2)cc1	-90*
Cc1cc(/C([O-])=C(/C(=S)Nc2ccc(F)cc2)[n+]2ccccc2)c(C)n1-c1ccc(F)cc1	-121*
COc1cccc(-c2csc(NC(=O)C3CC3)n2)c1	-161*
COc1ccc(C2=NN(S(C)(=O)=O)C(c3cccs3)C2)cc1OC (stereo not drawn)	-115*
CCCCCCCCC[n+]1cccc2c3ccccc3ccc21	69
O=C(CCSc1nc2ccccc2s1)N/N=C/c1c(O)ccc2ccccc12	66
COc1cc(/C=C(\C#N)C(=O)N2CCOCC2)ccc1OCc1ccccc1	-120*
Cc1ccc(NC(=O)c2nsc(Cl)c2Cl)cc1	-113*
C#CCn1c(C)cc(C)c(S(=O)(=O)c2ccccc2)c1=O	-73*
CN(c1ccc(C(=O)NCCSCc2ccco2)cc1)S(C)(=O)=O	-76*
CC(C)C(OC(=O)c1ccccc1)c1nccc2ccccc12 (stereo not drawn)	-116*
C=CCOc1ccc(/C(O)=C2/C(=O)C(=O)N(CCCn3ccnc3)C2c2cccs2)cc1 (stereo not drawn)	-82*
O=C1S/C(=C\c2cccs2)C(=O)N1c1ccc(O)cc1	-133*
O=C(Oc1ccc(NC2=C(Cl)C(=O)c3ccccc3C2=O)cc1)c1ccc([N+](=O)[O-])cc1	-109*
CC[n+]1c(/C=C/Nc2ccccc2)sc2ccccc21	-83*
Cc1ccc(COc2ccccc2C(=S)N2CCCC2)cc1	-76*
O=C(N/N=C/c1ccc([N+](=O)[O-])cc1)c1cccs1	-118*
CNC(=O)c1ccc(-c2ccc(F)cc2)s1	-101*
O=C(N/N=C/C(Br)=C/c1ccccc1)c1cccs1	-366*
Clc1ccc(Cn2ccc(C3CC3)n2)cc1	-95*
COc1ccc(C(=O)Nc2ccccc2C(=O)Nc2cccc(C)n2)cc1	-86*
C/C(=N\NC(=O)c1ccccc1F)c1cccc(NC(=O)c2ccc(C)cc2)c1	-74*
Cc1csc(SCC(=O)Nc2ccc3c(c2)OCCO3)n1	-67*
CCC(=O)Nc1cccc(NC(=O)c2ccc3c(c2)OCCO3)c1	-105*
SMILES	aSyn UTR act
CCOC(=O)N/N=C/c1ccc(N(CC)CC)cc1O	-432*
CC(=O)c1csc(Nc2ccccc2Cl)n1	-121*
O=C(COc1ccccc1)n1nc(-c2ccc(Cl)cc2)nc1NCc1ccco1	-132*
Cc1cc(C(=O)N/N=C/c2ccc(C)s2)n[nH]1	-97*
COc1ccc(C(=O)NCCn2cc(SCC(=O)Nc3nnc(C)s3)c3ccccc32)cc1	-69*
COc1ccc(C(=O)Nc2cc(-c3ccc(C)cc3)no2)cc1	-65*
O=C(Oc1c(-c2ccccc2)c(=O)n2c3c(cccc13)CC2)c1cccc([N+](=O)[O-])c1	77
COc1ccc(-c2cn3ccccc3n2)cc1[N+](=O)[O-]	-162*
O=[N+]([O-])c1ccc(O)c(/C=N/Nc2ccccn2)c1	95
c1ccc(-c2cc3nccc(-c4ccccn4)n3n2)cc1	-196*
O=C(NC(=S)Nc1ccccc1)c1cccs1	-147*
Cc1ccc(/C=C2\SC(=S)N(CCCC(=O)Nc3cccnc3)C2=O)cc1	79
CCc1nnc(NC(=O)c2cc(-c3ccccc3)nn2-c2ccccc2)s1	-165*
CC(C)(C)c1ccc(C(=O)Nc2cccc([N+](=O)[O-])c2)cc1	-193*
O=C(COc1ccc(Cl)cc1Cl)Nc1cccc(-c2ccc(N3CCOCC3)nn2)c1	-72*
CN(C)c1ccc(/C=N/c2cc(-c3ccccc3)nn2-c2ccccc2)cc1	-133*
O=Cc1cc2ccccc2nc1SCc1ccc(Cl)c(Cl)c1	109
Cc1cnc(C(=O)Nc2ccc(C(C)C)cc2)cn1	-142*
CCc1ccc(C(O)(CC(C)C)C(CN2CCOCC2)c2ccccc2)cc1 (stereo not drawn)	57
O=C(CCCc1ccccc1)Nc1cccnc1	-82*
O=C(COC(=O)c1cc2ccccc2oc1=O)Nc1ccc(F)cc1F	-169*
COc1ccccc1OCC(=O)Nc1cccc(-c2nnc(-c3ccco3)o2)c1	-87*
CCCC1=Nc2cc(C(=O)NCCCOCC)ccc2Sc2ccccc21	67
CC(=O)O[C@@]12CO[C@@H]1C[C@H](O)[C@@]1(C)C(=O)[C@H](O)C3=C(C)[C@@H](OC(=O)[C@H](O)[C@@H](NC(=O)OC(C)(C)C)c4ccccc4)C[C@](O)([C@@H](OC(=O)c4ccccc4)[C@H]21)C3(C)C	72
C(=C\c1nc(-c2ccncc2)no1)/c1ccccc1	-132*
SMILES	aSyn UTR act
Cc1cc(C)cc(NC(=S)Nc2ccccn2)c1	-105*
CCn1c(C)cc(/C=C2/SC(=O)N(C(C)C(=O)OC)C2=O)c1C (stereo not drawn)	-156*
Cc1ccc(S(=O)(=O)N2CCCCC2)cc1NC(=O)c1ccc2ccccc2n1	-122*
Cc1cc(N/C=C/C(=O)c2ccc(Br)cc2)no1	-198*
CCOC(=O)c1c(C)nc(-c2ccccc2)nc1N	-120*
CC(C)(C)c1ccc(C(=O)NCc2ccccc2)cc1	-88*

Bioassay records from PubChem.
